This is an account of results in PubChem BioAssay (NCI).

The panel holds about 83,000 compounds, 20% with a hit somewhere; the sample as a whole holds those more often.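 Testing used 96-well plates and a 48-hour single-concentration exposure. Example: -40 means 40% of the starting cells died.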 Unmarked numbers belong to inactive results. The source made the active and inactive calls. How the source made its calls: active means growth percent below 10; inactive means the rest.

The subject of this test is MDA-MB-468 breast. The experiment in a line: NCI-60 one-dose screen, 48 h (100 = growth as untreated, 0 = no growth, -100 = all killed). The settings on record: 10 µM unless noted.
Turning to `CN(/C(N)=N/N=C/c1c2ccccc2cc2ccccc12)C1CCCCC1`, the growth is 4.88% (active).

With `Cc1ccc(/C(C#N)=C/c2ccc3c(c2)OCO3)cc1`, the growth is 43.9%.

For the compound `CCCCNc1nc(NN2C(=O)c3cccc4cccc(c34)C2=O)nc(-n2cnc3ccccc32)n1`, the growth is 92.7%.

For `Nc1c(C(=O)NC2CCCCC2)sc2nc3c(cc12)C(=O)CCC3`, the growth is 86.1%.

For the compound `O=C(NCc1ccccc1)/C(=C/c1ccccc1)NC(=O)c1ccccc1`, the growth is 93.9%.

`O=C1/C(=C/c2ccc(O)cc2)COc2ccc(-c3ccccc3)cc21`: the growth is 65%.

Turning to `O=C(O)c1ccccc1C(=O)Nc1ccc(Cl)cc1`, the growth was 120%.

`CCCNc1nc(SC)nc(-c2cccc(N)c2)c1C#N`: the growth was 114%.

For `C=C1C(=O)O[C@H]2[C@H]1CC/C(COC(=O)NCc1ccc(OC)c(OC)c1)=C\CC[C@@]1(C)O[C@@H]21`, the growth is 24.3%.

Turning to `COc1ccc(-c2cc(/C=C3\C(=O)Nc4ccc(Cl)cc43)[nH]n2)cc1`, the growth was 41.7%.

For `O=C1/C=C/[C@@H](O)[C@@H]2C[C@@H](O)C[C@H]2/C=C/CCC[C@@H](C(F)(F)F)O1`, the growth is -40.7% (active).

For `Cc1cccc2c3c(sc12)C(c1ccc(Cl)cc1)c1c(nc(CC(=O)Nc2ccccc2)[nH]c1=O)O3` (stereo not given), the growth is 9.75% (active).

In the case of `O=c1c2ccccc2n(C[C@H]2CO2)c2ccccc12`, the growth is -7.32% (active).

On to `Oc1cccc2ccc(N/N=C/c3cc(CN4CCOCC4)c(O)c4ncccc34)nc12`, for which the growth was -24.6% (active).

Turning to `CN1CCN(c2ccc(-c3cc4c(Nc5ccc(F)c(Cl)c5)ncnn4c3)cc2)CC1`, the growth is 7.99% (active).

As to `CN(C)c1ccc(N=Nc2cccc3ccccc23)cc1`, the growth is -26.6% (active).

`COc1cc(-c2[nH]ncc2Nc2ccc(Cl)cc2)cc(OC)c1OC`: the growth is 55.7%.

With `CC(C)N(CCNc1nc(C(Cl)(Cl)Cl)nc2cc(Cl)ccc12)C(C)C`, the growth is -50% (active).

As for `Nc1ncnc2c1ncn2C1OC(COP(=O)(O)O)C(O)C1O` (stereo not given), the growth was 102%.

As for `CSCCC1NC(=O)C(C(C)=Nc2ccccc2)=C1O` (stereo not given), the growth was 109%.

As to `COc1ccc(\C=N/N=C(N)/C(N)=N\N=C/c2ccc(OC)cc2)cc1`, the growth is 95.7%.

For `Clc1ccccc1[C@@H]1C[C@@H]2Cc3cc(Br)c4ccccc4c3N1O2`, the growth was 4.19% (active).

Regarding `Oc1ccc(Nc2nccc(-c3ccc4ccccc4c3)n2)cc1`, the growth is 20.7%.

As to `COc1ccccc1-c1nc2ccc3[nH]ncc3c2c2c1CCCC2`, the growth is 47.4%.

For `COc1ncc(-c2ccc3nccc(C#CCN4CCN(S(C)(=O)=O)CC4)c3c2)cc1NS(=O)(=O)c1ccc(F)cc1F`, the growth was -67% (active).

Regarding `CN(CCO)c1ccc(N2Cc3ccccc3OC3=C2C(=O)c2c(O)ccc(O)c2C3=O)cn1`, the growth is -64.7% (active).

As for `Cn1c([N+](=O)[O-])cnc1/C=C1\Oc2cc(Cl)ccc2C1=O`, the growth is 68.7%.

Regarding `CCN(CC)CCSCCCNc1c(C)cnc2cc(Cl)ccc12`, the growth is 85.6%.

As for `O=C1CSC(c2ccccc2O)N1c1nnc(Cn2ccnc2)o1` (stereo not given), the growth was 59.1%.

Regarding `O=C(CSc1nccc(Nc2ccc(S(=O)(=O)Nc3nccs3)cc2)n1)c1ccc(F)cc1`, the growth was 98.6%.

As to `COc1ccc(C/C(C)=C(\c2ccc(O)cc2)c2ccc(OCCN3CCCCC3)cc2)cc1`, the growth is 70.2%.

Turning to `O=C1c2cccnc2C(=O)c2c1c(C(=O)NCCCN1CCCCC1)c1ccccn21`, the growth was -73.9% (active).

Consider `N#CC1=C(N)Oc2c(sc3c(F)cccc23)C1c1ccc(Cl)cc1` (stereo not given), for which the growth is -42.2% (active).

As to `Cc1c(C(N)=O)sc2c1c(=O)n(Cc1ccccc1)c1nnc(SCC(=O)Nc3ccc(Cl)cc3)n21`, the growth was 39.6%.

`COc1cc(-c2cc(/C=C/C(C)=O)[nH]n2)cc(OC)c1OC`: the growth is 54.5%.

Regarding `CC(=O)N1N=C(c2ccc(F)cc2)CC1c1sc(N(C)Cc2ccccc2)nc1Cl` (stereo not given), the growth was 98.1%.

For the compound `Nc1cccc2c(=S)c3ccccc3[nH]c12`, the growth was 86.1%.

Consider `CC(=O)O[C@]1(C(C)=O)CC[C@H]2[C@@H]3C=C(Cl)C4=CC(=O)CC[C@]4(C)[C@H]3CC[C@@]21C`, for which the growth was 105%.

Consider `CCc1c(Nc2ccc(C)cc2)nc(N)[nH]c1=O`, for which the growth is 94.5%.

Regarding `CN(CCCCN(C[C@H]1Cc2ncccc2CN1)[C@H]1CCCc2cccnc21)C1CCC(F)(F)CC1`, the growth was 95.3%.
